According to PubChem BioAssay AID1159580 (chemical genetic matrix, 2015):
In all, about 5,500 compounds went through this assay and about 2,000 (36%) were called active. Not shown: some 18% with an inconclusive outcome. No stated cut-off is given here; in the data, active means normalized growth mostly below about 0.91 (no sharp cut-off); inconclusive means no clear call, values can overlap the other calls; inactive means mostly above about 0.92. The list shows a part of the results.

Experiment: chemical genetic growth profiling, strain panel (AID 1159580);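 further: tested at 20 µM; growth read once vehicle control cultures reached saturation at 30 °C; 1 = growth at the plate median or of vehicle wells; lower values mean less growth of the strain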
Conditions: growth OD

Measured: normalized growth

O=C(Nc1ccccc1)N1CCN(C(c2ccccc2)c2ccccc2)CC1
inactive: S. cerevisiae deletion strains, locus YAL013W, strain DEP1, active compounds read low 0.988 | S. cerevisiae deletion strains, locus YBR229C, strain ROT2, active compounds read low 0.992 | S. cerevisiae deletion strains, locus YDL101C, strain DUN1, active compounds read low 0.994 | S. cerevisiae deletion strains, locus YDL134C, strain PPH21, active compounds read low 1.01 | S. cerevisiae deletion strains, locus YDR150W, strain NUM1, active compounds read low 1 | S. cerevisiae deletion strains, locus YEL061C, strain CIN8, active compounds read low 0.997 | S. cerevisiae deletion strains, locus YGR078C, strain PAC10, active compounds read low 1 | S. cerevisiae deletion strains, locus YGR229C, strain SMI1, active compounds read low 1 | S. cerevisiae deletion strains, locus YHR030C, strain SLT2, active compounds read low 0.963 | S. cerevisiae deletion strains, locus YHR087W, strain rtc3, active compounds read low 0.993 | S. cerevisiae deletion strains, locus YJL187C, strain SWE1, active compounds read low 1.01 | S. cerevisiae deletion strains, locus YJR043C, strain POL32, active compounds read low 0.978 | S. cerevisiae deletion strains, locus YJR075W, strain HOC1, active compounds read low 1.02 | S. cerevisiae deletion strains, locus YKL190W, strain CNB1, active compounds read low 0.989 | S. cerevisiae deletion strains, locus YLR039C, strain RIC1, active compounds read low 0.992 | S. cerevisiae deletion strains, locus YLR058C, strain SHM2 (second series), active compounds read low 0.991 | S. cerevisiae deletion strains, locus YLR085C, strain ARP6, active compounds read low 1.06 | S. cerevisiae deletion strains, locus YLR262C, strain YPT6, active compounds read low 0.985 | S. cerevisiae deletion strains, locus YML094W, strain GIM5, active compounds read low 1.04 | S. cerevisiae deletion strains, locus YMR219W, strain ESC1, active compounds read low 1.01 | S. cerevisiae deletion strains, locus YMR263W, strain SAP30, active compounds read low 0.989 | S. cerevisiae deletion strains, locus YNL153C, strain GIM3, active compounds read low 0.994 | S. cerevisiae deletion strains, locus YNL298W, strain CLA4 (second series), active compounds read low 0.966 | S. cerevisiae deletion strains, locus YNL322C, strain KRE1, active compounds read low 1 | S. cerevisiae deletion strains, locus YNR030W, strain Alg12, active compounds read low 0.986 | S. cerevisiae deletion strains, locus YPL055C, strain LGE1, active compounds read low 1.08 | S. cerevisiae deletion strains, locus YPL241C, strain CIN2, active compounds read low 1.03 | S. cerevisiae deletion strains, locus YPR135W, strain CTF4, active compounds read low 0.902 | S. cerevisiae strains, strain wild type, active compounds read low 0.973
